Autophagy HCS: autophagy modulation, high-content screen. calls only at 10 µM (by protocol). 190,000 tested, 0.98% active. AID 463193. MEF GFP-LC3 puncta imaging; test concentration mostly 10 µM;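 active = percentage of spot-positive cells more than 3 SD above its plate mean, without a fluorescence outlier flag or 80% toxicity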
INS promoter inh: TRM-6 insulin promoter activity inhibition. TRM-6 cells (human fetal islet line), insulin promoter-eGFP reporter, imaging; reporter expression induced with tamoxifen. inhibition, % at 2 µM. 130,000 tested, 0.9% active. AID 1273;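 active = inhibition above the mean plus 3 SD, with well images judged a real hit on visual review, cut at about 60% in these data, passing the limit was not always enough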
Lmaj promast: Leishmania major promastigote growth inhibition; AID 1063; inhibition, % at 10 µM; Leishmania major promastigotes, resazurin fluorescence viability; 200,000 tested, 9% active; in the data active = inhibition above about 50%;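 also: promastigotes grown with compound for 44 hours at 28 °C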
Insulin prom up: MIN6 insulin promoter up-regulation; 190,000 tested, 0.3% active; AID 1625; z-score at 5 µM; MIN6 insulin promoter-GFP reporter, high-content imaging; hits give high values;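 active = z-score above 3 at 5 µM with at least 500 cells counted in the well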
WT yeast gro inh: growth inhibition of WT yeast, mitochondrial fusion screen. mitochondrial fusion phenotypic screen, WT strain. inhibition, % at 10 µM. 190,000 tested, 2.1% active; in the data active = inhibition above about 58%; tested in S. cerevisiae
Of the large screens only hits and unclear results are named; the others gave an inactive call. Shown are actives, neighbours in structure and some others; about 11% of the full set was active somewhere.

CCOC(=O)CNS(=O)(=O)c1cc(-c2nnc(Nc3ccc4c(c3)OCO4)c3ccccc23)ccc1C	Lmaj promast 55
Cc1ccc(S(=O)(=O)N2CCSC2)cc1C	none
COc1ccc(S(=O)(=O)Oc2ccc3c(c2)O/C(=C\c2cccnc2)C3=O)cc1	Lmaj promast 86
CC(=O)c1cccc(-n2nnnc2SCC(=O)Nc2cccc(NC(=O)c3ccco3)c2)c1	none (no result: INS promoter inh)
COCC(=O)N(Cc1ccco1)c1nnc(C2CCOC2)s1 (stereo not drawn)	Autophagy HCS active
O=C(NCCCn1ccnc1)c1noc2c1CCc1ccccc1-2	Lmaj promast 88 (no result: INS promoter inh)
COc1ccc(NC(=S)N(CCCN2CCCCC2)Cc2cccs2)cc1	Lmaj promast 83
COc1ccc(/C=C/C(=O)NC(=S)N2CCN(c3ccccc3OC)CC2)cc1	none (no result: Autophagy HCS, INS promoter inh, Lmaj promast, WT yeast gro inh)
N/C(=N\OC(=O)c1cc(-c2ccccc2)nc2ccccc12)c1ccccn1	WT yeast gro inh 66.2 (no result: INS promoter inh)
Cc1cccc(NC(=S)NCCC(C)C)c1	none
C=CCNC(=S)N/N=C/c1cccc([N+](=O)[O-])c1	none
Cc1c(C)n(Cc2ccccc2)c2ccc(C(=O)OCCN(C)C)cc12	Lmaj promast 100 (no result: Insulin prom up)
Nc1c(C(=O)c2ccccc2)sc2snc(SCC(=O)c3ccccc3)c12	none (no result: Insulin prom up)
COc1cc(/C=C/C(=O)CC(=O)/C=C/c2ccc(O)c(OC)c2)ccc1O	none (no result: Insulin prom up)
CCC(=O)N1CCc2cc(Br)cc(S(=O)(=O)NCCN3CCCCC3C)c21 (stereo not drawn)	Lmaj promast 92.0
O=C(NC1=C(Nc2ccc(F)cc2)C(=O)c2ccccc2C1=O)c1ccc(Cl)cc1	Lmaj promast 96, WT yeast gro inh 67 (no result: INS promoter inh, Insulin prom up)
CCN1CCN(c2cc(C)c3cc(NC(=O)c4ccc(OC)c(OC)c4)ccc3n2)CC1	Autophagy HCS active, Lmaj promast 55 (no result: INS promoter inh)
COc1ccccc1N/C=C(\C#N)c1nc2ccccc2[nH]1	none (no result: INS promoter inh, Insulin prom up)
COC(=O)C1=C(C)Nc2sc(C(N)=O)c(N)c2C1c1ccncc1 (stereo not drawn)	none
COC1=C(Nc2ccc(O)cc2)C(=O)c2ccccc2C1=O	Lmaj promast 53
Cc1ncc([N+](=O)[O-])n1Cc1ccc(Cl)cc1	Lmaj promast 83 (no result: Insulin prom up)
Cc1ccc(N(CC(=O)N2CC(=O)Nc3ccccc32)S(=O)(=O)c2ccc3c(c2)OCCO3)cc1	none
COc1ccc(NC(=S)Nc2cccc(S(=O)(=O)N3CCCCC3)c2)cc1	Lmaj promast 95
Cc1ncc([N+](=O)[O-])n1Cc1ccc(Br)cc1	Lmaj promast 91
O=C(NCCCn1ccnc1)Nc1ccc(Cl)cc1	INS promoter inh 77, Lmaj promast 53
Cc1c(-c2cccc(NC(=O)c3ccco3)c2)nc2ncccn12	Lmaj promast 100
CNc1nc(-c2ccc3c(c2)CCN3C(=O)c2ccccc2C)cs1	none (no result: INS promoter inh)
O=C(Cn1nc(Cc2ccncc2)c2ccccc2c1=O)Nc1cccnc1Cl	none (no result: Autophagy HCS, INS promoter inh, Lmaj promast, WT yeast gro inh)
CCn1c(SCC(=O)c2c[nH]c3ccccc23)nc2cc(S(=O)(=O)N3CCOCC3)ccc21	Lmaj promast 66, Insulin prom up 3.1
Cc1c(Cl)cccc1NC(=S)N1CCN(Cc2ccc3c(c2)OCO3)CC1	Lmaj promast 74.0
COCCNC(=S)Nc1ccc2[nH]c(=O)[nH]c2c1	none (no result: INS promoter inh)
O=C(NCc1cccnc1)C1CCCN(Cc2cnn(-c3ccccc3)c2-n2cccc2)C1 (stereo not drawn)	none
CCC(=O)N1CCc2cc(Br)cc(S(=O)(=O)NCCN3CCCCC3CC)c21 (stereo not drawn)	none
COc1ccc(-n2cc(CNCCc3ncc(C)[nH]3)c(-c3ccccc3Cl)n2)cc1	Lmaj promast 100
NS(=O)(=O)c1cccc(NC(=O)CN2CCN(Cc3ccc4c(c3)OCO4)CC2)c1	Lmaj promast 53
CCN1C(=O)/C(=C/c2nc3ccccc3c(=O)[nH]2)c2ccccc21	INS promoter inh inconclusive, Lmaj promast 99
COc1ccc(NC(=O)CN2CCC(NC(=O)C3CCCCC3)CC2)cc1	Lmaj promast 70
Cc1ccc(C)c2c(SC(C)C(=O)NCc3ccco3)nc(-c3ccccc3)nc12 (stereo not drawn)	none
CCCCC(=O)Nc1ccc(NC(=O)c2cccs2)cn1	Lmaj promast 83 (no result: Insulin prom up)
COc1ccc(NS(=O)(=O)c2cc(C(=O)O)ccc2C)cc1	WT yeast gro inh 58.6 (no result: INS promoter inh)
CCOc1ccc(NS(=O)(=O)c2cc(NC(=O)CCS(=O)(=O)c3ccc(C)cc3)ccc2OC)cc1	Lmaj promast 60
O=C(Nc1cccc([N+](=O)[O-])c1)C12CC3CC(C1)CC(n1cnc([N+](=O)[O-])n1)(C3)C2	Lmaj promast 76 (no result: INS promoter inh)
Cc1c(CN2CCC(CO)(Cc3ccccc3)CC2)c2ccccc2n1C	none
O=[N+]([O-])c1cccc(S(=O)(=O)NCCCN2CCOCC2)c1	none
CCOC(=O)/C(=C\c1ccc([N+](=O)[O-])o1)NC(=O)c1ccccc1	Autophagy HCS active, Lmaj promast 99.5
O=C(NCCCN1CCc2ccccc2C1)Nc1ccc(Cl)cc1	Lmaj promast 78
CCC1=Nc2cc(C(=O)NCc3ccco3)ccc2Sc2ccccc21	Lmaj promast 69.9
O=c1ccccn1Cc1c(F)cccc1Cl	none
Cc1noc(C)c1CSc1nnc2sc3ccccc3n12	none
CCCn1c(=S)[nH]c2cc(C(=O)N3CCc4ccccc43)ccc2c1=O	none
COc1ccc(NC(=S)NC(NC(C)=O)C(Cl)(Cl)Cl)c([N+](=O)[O-])c1 (stereo not drawn)	none (no result: INS promoter inh)
Cc1onc(-c2c(F)cccc2Cl)c1C(=O)N1CCN(S(C)(=O)=O)CC1	none
Cc1cccc(-n2c(=S)[nH]c3c(oc4ccccc43)c2=O)c1	Lmaj promast 58
CCOc1cc(/C=N/Nc2nc(N3CCCCC3)nc(N3CCCCC3)n2)ccc1OC(=O)c1ccco1	Lmaj promast 58
COc1ccccc1N1CCN(C(=O)NC23CC4CC(CC(C4)C2)C3)CC1	none (no result: INS promoter inh)
CCOc1cc(CNc2ncc(-c3ccc(OC)cc3)n2C)ccc1O	Lmaj promast 65.1
Cc1ccc(SCC(=O)c2ccc(CC(=O)O)s2)cc1	none (no result: Autophagy HCS, INS promoter inh, Lmaj promast, WT yeast gro inh)
COc1ccc(NC(=O)c2nn(C)c(=O)c3ccccc23)cc1S(=O)(=O)Nc1ccccc1Cl	Lmaj promast 60
CC1CCc2cccc3c2N1c1cc(C#N)c(C#N)cc1O3 (stereo not drawn)	Autophagy HCS active (no result: Insulin prom up)
N#CCc1nn2c3c(cnc2c1C#N)C(=O)CCC3	none (no result: INS promoter inh)
Nc1ccc2c(c1)C(=O)C(=O)c1ccccc1-2	Lmaj promast 100.0, Insulin prom up inconclusive, WT yeast gro inh 97.4
COc1cccc(C(=O)NCCCn2ccnc2)c1	none
c1ccc(Cc2ccc(OCCCNC3CCCC3)cc2)cc1	Lmaj promast 100 (no result: INS promoter inh)
Cc1cc(C)c2sc(N(CCCN(C)C)C(=O)c3ccc(Br)s3)nc2c1	Lmaj promast 54, WT yeast gro inh 94
N#Cc1ccc(C2=NC(C(F)(F)F)(C(F)(F)F)c3c(n(Cc4ccco4)c(=O)[nH]c3=O)N2)cc1	none

Screening data from PubChem.
